Experimental data: the supplement of paper PMC6555819

Legend:
Assay in all cases: PBM binding z-score (relative to random genomic background probes); higher = stronger binding; sequences stand for … in GC…GCGATTGACAGCGTAGAATGAAGG
[1] = test system: FXR:RXRa (NR concentration 270 nM, RXRa partner concentration 90 nM)
How it was run: (§1)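 Ligand-free nuclear receptor dimers were applied to custom Agilent 4×180K protein-binding microarrays whose double-stranded probes carried direct-repeat seeds, single-nucleotide variants, half-site ablations and random human genomic background sequences in 34-nt variable regions. Incubation lasted 1 h. Binding z-scores were computed against the random background probes from regression-normalized fluorescence.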

[2] = test system: LXRa:RXRa (NR concentration 270 nM, RXRa partner concentration 90 nM)
How it was run: as §1

[3] = test system: LXRa homodimer (NR concentration 270 nM)
How it was run: as §1

[4] = test system: LXRb:RXRa (NR concentration 270 nM, RXRa partner concentration 90 nM)
How it was run: as §1

[5] = test system: LXRb homodimer (NR concentration 270 nM)
How it was run: as §1

[6] = test system: PPARa:RXRa (NR concentration 270 nM, RXRa partner concentration 90 nM)
How it was run: as §1

[7] = test system: PPARg:RXRa (NR concentration 180 nM, RXRa partner concentration 90 nM)
How it was run: as §1

[8] = test system: PPARg:RXRa 270nM:90nM, anti-RXR (NR concentration 270 nM, RXRa partner concentration 90 nM)
How it was run: as §1

[9] = test system: PPARg:RXRa 30nM:10nM, anti-RXR (NR concentration 30 nM, RXRa partner concentration 10 nM)
How it was run: as §1

[10] = test system: PPARg:RXRa 90nM:30nM, anti-RXR (NR concentration 90 nM, RXRa partner concentration 30 nM)
How it was run: as §1

Sequence	PBM binding z-score [1]	PBM binding z-score [2]	PBM binding z-score [3]	PBM binding z-score [4]	PBM binding z-score [5]	PBM binding z-score [6]	PBM binding z-score [7]	PBM binding z-score [8]	PBM binding z-score [9]	PBM binding z-score [10]
CCTCGCAGGACAGAAGGTCAGAGCTGTCCGCTTT	1.07	1.44	0.197	1.13	-0.678	1.86	-0.29	0.666	-0.929	0.0497
TCTTGTAGATCAACAGAGGTTAAGAAAGTGCGCT	0.849	3.72	0.564	2.19	-0.36	2.09	0.162	1.64	2.33	1.98
CCTGCTAGGTCATCGTCAGCTAATCTACAGTATG	3.85	2.89	0.112	1.87	-0.413	3.5	2.06	2.75	0.439	1.47
TCTATTCGTTGATTAGGGCAACCGAAACAGCGGA	0.77	0.642	-0.323	0.409	0.94	0.827	0.127	1.93	3.6	2.72
CTACCAAGGTGAACAAGGTCCTTGATTACTATTC	0.682	0.376	-0.214	0.744	-0.587	1.57	0.578	0.855	-0.122	0.296
CGTCAAAGTTCCACTAAGGTAACGTAAAGCACGC	0.0989	-0.0438	-0.0633	0.0124	0.0274	0.268	0.459	0.573	-0.0574	0.281
CGAGCGAGGGCATGAGTTGATAGCAAATGCCGAT	0.5	0.467	-0.292	0.175	-1.07	0.945	0.571	0.44	-0.503	0.0146
TCTTGTAGATCAACAGGCGGTTAAGAAAGATCGA	0.118	0.174	-0.388	0.205	-0.307	0.615	-0.161	1.12	2.44	1.81
ATCTCTAGGCAAAAGTTCAGTGAATCCCGAGGAT	0.235	0.757	0.751	0.584	0.319	2.96	5.41	6.14	5.06	6.01
CGTCAAAGTTCAAGGTAACGTAGCAGAAAGCAGC	6.17	5.74	2.69	3.38	0.96	4.55	4.28	5.21	2.09	4.31
CCTAGTCGGTCAAGGTCACACACGCTATAGGTAC	4.93	4.51	2.64	3.94	1.16	4.61	4.76	4.67	2.13	3.88
CCTACTGGGCCAAAGTCATTGATCAGTCAAAGCA	-0.681	-0.266	-0.412	-0.243	-1.2	0.687	1.42	2.53	0.485	1.74
GCTATTAGTTGAAAGGGCTACCGAATGATTCTCG	-0.348	-0.291	-0.117	-0.32	-0.468	0.0178	0.531	1.52	0.317	1.21
TGGATGAGGTTAAAGATCAGGGAACGTGGCGTCG	3.69	2.74	0.085	2.45	1.54	4.13	3.75	4.84	3.49	4.98
CGTCCACGGTCAAGGTCAGTGAAAGAGACTCGAA	2.73	1.71	-0.21	1.6	-0.801	2.61	0.677	1.15	-0.28	0.438
TCGAGTAGGTTCCCAATGGGGCATTCAGCTTTCT	-0.431	-0.384	-0.577	-0.1	-1.76	-0.101	-0.771	0.361	0.7	0.426
AATACAGGGCCACTAGGCCAGAGTAGGTACGAAT	-0.165	-0.349	-0.323	-0.572	-0.877	0.171	1.13	0.532	0.0485	0.00605
GGAACGAGGGCAAGTTGATCGCAGAGTTTGATGG	0.747	0.257	-0.518	0.128	-0.392	1.6	0.859	0.878	-0.211	0.517
TCTAGCAGGTCAGAGGGTCACTCAAGAGGTACGG	4.13	3.26	0.192	2.87	-0.436	4.54	4.39	5.27	3.71	5.21
GCTTACGGGTTAAAGGTTATAGCATGAATAGAAT	4.76	4.09	0.422	4.17	0.397	5.9	8.86	7.5	6.81	8.18
CAGCCTAGGTCAGGGCCCGTATAGGAGGAACGTT	1.56	0.731	-0.61	0.395	-1.32	1.72	0.643	0.734	-0.158	0.0498
TAGCCTATGTCATGCGGGCCAGTATAGTGTCGGC	-0.542	-0.522	-0.975	-0.937	-0.855	-0.683	0.11	-0.476	-0.612	-0.433
TCCTGTAGATCAACAGGAGGTTAAGAAAGATCGA	-0.0851	1.1	0.0543	0.973	-0.977	1.28	-0.00253	1.25	2.01	1.49
TCGAGTAGGTTACCAATGGGGCATTCACCTTTCT	0.403	1.81	-0.322	1.57	-0.26	1.55	0.512	1.43	1.26	1.47
